Sampled rows, rich in hits. Any-hit rate of the full collection: about 17%.
HepG2 viability: counter-screen for TGF-b inhibitors: cytotoxicity in HepG2 cells; HepG2 CAGA-GFP viability, ATP luminescence, 18 h; Potency, µM (series often up to 46.1 µM), for the others: at the highest dose activity change, negative = cytotoxicity, hits mostly cytotoxic; 0.76% of 410,000 active; AID 588856
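HepG2 CAGA-GFP cells (1000/well, DMEM with 1% FBS) received compound, then TGF-beta at 500 pg/mL final, and were incubated 18 hours at 37 degrees C. Viability was read by CellTiter-Glo luminescence. Media-only wells were set as complete cell-killing and DMSO as no toxicity.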
DT40 TDP1 CPT: DT40-hTDP1 cell growth loss with CPT. chicken DT40 Tdp1-/-;hTDP1 cells + 20 nM CPT, ATP luminescence, 48 h. Potency, µM (series often up to 46.2 µM), inactives show at the highest dose activity change, negative = growth inhibition, hits mostly inhibitors. 12% of 420,000 active. AID 686979; also: % is scaled to controls: 0 for no effect and ±100 for the full control effect; nearly all actives have a fitted effect of over 55% in size
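Chicken DT40 Tdp1-/- cells stably complemented with human TDP1 were seeded at 400 cells/well in medium containing 20 nM camptothecin, exposed to pin-transferred compounds, and grown at 37 °C for at least 48 hr. Viability was read as ATP luminescence.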
TDP1 cell noCPT: qHTS for Inhibitors of human tyrosyl-DNA phosphodiesterase 1 (TDP1): qHTS in cells in absence of CPT; Potency, µM (titrated, usually from 46.2 µM), for inactives: at the top dose activity change, negative = growth inhibition, actives largely listed as inhibitors; DT40 Tdp1-/- hTDP1 cells, no CPT, ATP luminescence, 48 h; 15% of 420,000 active; also: % is scaled to controls: 0 for no effect and ±100 for the full control effect; nearly all actives have a fitted effect of over 55% in size
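Compound effects on proliferation are scored in DT40 Tdp1-/-;hTDP1 cells in the absence of CPT. ATP levels (CellTiter-Glo luminescence) are recorded after a ≥48 hr, 37 °C incubation.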
TGFb SMAD3 inh: blocks TGF-b signaling. HepG2 CAGA-GFP TGF-b/SMAD3 reporter, GFP fluorescence, 18 h; TGF-beta stimulated, 500 pg/mL final. Potency, µM (series often up to 46.1 µM), inactives show top-dose activity, negative = inhibition, most hits filed as inhibitors. 1.2% of 410,000 active; also: % is scaled to controls: 0 for no effect and ±100 for the full control effect; nearly all actives have a fitted effect of over 65% in size
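Using HEPG2 CAGA-GFP reporter cells at 1000 cells/well, we pinned test compounds, stimulated with recombinant TGF-beta (500 pg/mL final) and measured total well GFP after 18 h.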
HT1080 IDH1KD tx: kills HT-1080 cells with IDH1 knockdown; HT-1080 IDH1 knockdown viability, ATP luminescence, 48 h; Potency, µM (series often up to 46.1 µM), for inactives: at the highest dose activity, negative = toxicity, actives largely listed as cytotoxic; 2% of 360,000 active; AID 686971;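 also: 0% = DMSO wells and -100% = cell-free medium wells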
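Assay cells: HT-1080 with IDH1 knockdown, 750 per well, RPMI/5% FBS. Exposure: 48 h at 37 °C following 2 h pre-incubation. Read: CellTiter-Glo luminescence; fitted concentration-response, curve class assigned.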
HT1080NT lethal: kills 2HG-producing HT-1080-NT fibrosarcoma cells. HT-1080-NT fibrosarcoma viability, CellTiter-Glo ATP luminescence, 48 h. Potency, µM (highest dose often 46.1 µM), for the others: top-dose activity, negative = less viability, actives largely listed as cytotoxic. 1.6% of 360,000 active. AID 686970;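 also: NT is the 2HG producing partner of a matched IDH1 knockdown line; 0% = DMSO-treated cells and -100% = media-only wells without cells; nearly all actives have a fitted effect of over 55% in size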
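Viability by CellTiter-Glo luminescence after 48 h compound exposure at 37C of HT-1080-NT cells (750/well, RPMI, 5% FBS). % activity scaled between DMSO wells and medium-only wells, then curve-fitted and categorized by curve class.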
* hit, by the source's call; ? = inconclusive; . = not tested or not shown. Calls follow the shape of the dose curve; as a rule, active = well fitted curve in the direction sought with a large enough effect; inconclusive = small, poorly fitted or top-dose-only effect, or another doubt; inactive = no such curve, though single readings can be large; an effect the other way counts as inactive or inconclusive. Potency is read from the fitted curve at half-maximal effect.

SMILES | HepG2 viability | DT40 TDP1 CPT | TDP1 cell noCPT | TGFb SMAD3 inh | HT1080 IDH1KD tx | HT1080NT lethal
COc1ccccc1CNc1ncnc2ccc(-c3ccc(N(C)C)cc3)cc12 | . | 16µM* | 13µM* | . | . | .
CCn1c(COc2ccc(Cl)cc2)nnc1SC1CCc2ccccc2C1=O (stereo not drawn) | 1% | ? | 21µM* | 13% | -11% | 0%
COC(=O)c1ccccc1NC(=O)c1c(C)oc2ncn(C)c(=O)c12 | 4% | 1% | -18% | ? | . | .
COc1cccc(C(C(=O)NC2CCCC2)N(C(=O)c2ccco2)c2ccc(-n3cnnn3)c(C)c2)c1OC (stereo not drawn) | -2% | ? | 2.9µM* | 4% | 0% | 1%
COc1ccc(OC)c(N(CC(=O)Nc2ccc3c(c2)OCO3)S(=O)(=O)c2ccccc2)c1 | -3% | 26µM* | ? | -3% | -13% | -10%
C=C(c1ccc2nc(NC(=O)OC)[nH]c2c1)c1cccs1 | -38% | 0.73µM* | 0.82µM* | ? | 0.73µM* | 1µM*
COc1ccc(OC)c(C2=NOC(C(=O)N3CCN(c4ccccc4)CC3)C2)c1 (stereo not drawn) | -15% | ? | ? | -7% | 6% | -5%
Cc1cccc(N2CCN(C(=O)CCNS(=O)(=O)c3cccs3)CC2C)c1 (stereo not drawn) | -5% | ? | 21µM* | -2% | -19% | -18%
Cc1ccc(N2CC(c3nnc(NC(=O)c4ccco4)s3)CC2=O)cc1C (stereo not drawn) | 4% | ? | -19% | -39% | . | .
CCCn1c2ccccc2c2cnn(CC(=O)N(C)c3ccc(F)cc3)c(=O)c21 | -22% | 18µM* | 18µM* | 7% | . | .
COC(=O)[C@@]12C[C@@H](CC(=O)NCc3ccccc3)C(=O)N(Cc3ccccc3)C1=CCC(C)(C)C2 | . | 21µM* | ? | . | -21% | ?
CC(C)=CCc1cc([C@@H]2COc3c(ccc4c3C=CC(C)(C)O4)C2)c(O)cc1O | 16µM* | 18µM* | ? | 14µM* | ? | ?
C/C(=C\c1ccco1)C1C(C#N)=C(N)Oc2n[nH]c(-c3ccc(C)cc3)c21 (stereo not drawn) | -37% | 16µM* | ? | -19% | ? | ?
Cc1sc(-n2c(C)cc(/C=N/n3cnnc3)c2C)c(C#N)c1C | 0% | 16µM* | 21µM* | ? | ? | -21%
CCc1cnc2ccccc2c1/C=C/c1ccc(N(C)C)cc1 | -14% | ? | ? | ? | . | .
O=C(NC1CCCCC1)C(c1ccncc1)N(Cc1ccc(F)cc1)C(=O)c1ccccn1 (stereo not drawn) | 5% | 11% | -8% | 12% | -10% | 0%
O=C(NCc1ccc(F)cc1)c1cccc2c1C(=O)c1ccc(N3CCOCC3)cc1S2(=O)=O | 1% | 23µM* | ? | 13% | 4% | -1%
COc1ccc(NS(=O)(=O)c2cccc(NC(=O)C3=NN(c4ccccc4)C(=O)CC3)c2)cc1 | -21% | ? | 15µM* | ? | ? | ?
CN1CCN(C(=S)NC(=O)c2ccc(Br)cc2)CC1 | -14% | ? | 5.2µM* | -12% | 2% | 22%
CCN(CC)c1ccc(S(=O)(=O)N2CCOCC2)cc1NC(=O)c1cc(=O)c2ccccc2o1 | -16% | 8.2µM* | 7.3µM* | 5% | 1% | -2%
CCc1cccc(NC(=O)CSc2ncc3c(n2)-c2cc(Cl)ccc2N(C)S3(=O)=O)c1 | -30% | ? | ? | 10% | . | .
CC(OC(=O)c1ccccn1)C(=O)Nc1nc(-c2ccc(F)c(F)c2)cs1 (stereo not drawn) | 1% | 26µM* | 23µM* | 0% | 6% | 4%
Cc1nn(-c2ccccc2)c(Cl)c1/C=N/Nc1nnc(C)c(=O)[nH]1 | -7% | ? | ? | 14% | 0% | -2%
CCOC(=O)c1ccc(NS(=O)(=O)c2ccc(Br)s2)cc1 | 7% | -17% | -28% | -4% | . | .
N#CC1=C(N)C(C#N)(C#N)C(c2ccc[nH]2)C2CCCC=C12 (stereo not drawn) | -23% | ? | ? | -9% | ? | -24%
SMILES | HepG2 viability | DT40 TDP1 CPT | TDP1 cell noCPT | TGFb SMAD3 inh | HT1080 IDH1KD tx | HT1080NT lethal
Cc1cc(/C=N/NC(=O)Cn2c3ccccc3c(=O)c3ccccc32)c(C)n1-c1ccc(Cl)cc1 | -14% | ? | 29µM* | -2% | ? | -16%
O=C(COC(=O)c1cccc(NS(=O)(=O)/C=C/c2ccccc2)c1)Nc1ccccc1OC(F)F | -33% | ? | ? | 0% | -11% | -4%
N#Cc1ccc(COc2ccc(CCO)cc2-n2nc3ccccc3n2)cc1 | -31% | ? | 16µM* | 2% | ? | -26%
Cc1ccc(-n2cccn2)c(CN2CCCC(CNC(=O)c3ccc(F)cc3)C2)c1 (stereo not drawn) | -45% | ? | 12µM* | ? | -28% | ?
C/C(=N\NC(=O)c1cccnc1)c1ccc(C)c([N+](=O)[O-])c1 | -41% | -5% | -5% | 0% | -7% | -8%
Cc1ccccc1NC(=O)Nc1nc(C(N)Cc2ccccc2)cs1 (stereo not drawn) | -89% | 23µM* | 23µM* | ? | ? | 23µM*
CC(C)N1CCCC(C)(C(=O)Nc2ccccc2)C1 (stereo not drawn) | 3% | 1% | 3% | 34% | ? | 13%
O[Si](CCCN1CCCCC1)(c1ccc(F)cc1)C1CCCCC1 (stereo not drawn) | -42% | ? | 26µM* | 35% | 21µM* | ?
O=C1[C@H]2[C@@H](c3ccccc3)N[C@]3(CCCN(Cc4ccco4)C3=O)[C@H]2C(=O)N1Cc1ccccc1 | -5% | ? | ? | -3% | -1% | -7%
CC(C)Cc1nnc(NC(=O)CN2C(=O)NC3(CC(C)CC(C)(C)C3)C2=O)s1 (stereo not drawn) | 4% | ? | ? | 9% | 7% | 11%
C[C@@H]1CN([C@H](C)CO)S(=O)(=O)c2ccc(Br)cc2O[C@@H]1CN(C)C(=O)NC1CCCC1 | -14% | ? | ? | -4% | -5% | -1%
O=C(NCc1ccccc1)C(c1ccccc1F)n1c(=O)c(-c2ccccc2)nc2ccccc21 (stereo not drawn) | . | 16µM* | ? | . | -8% | -14%

From PubChem BioAssay
